Screening data deposited in PubChem by National Center for Advancing Translational Sciences (NCATS).
A selection: hits, their analogues and other compounds. The true share with any hit is near 19%.
IL1B secr inh – blocks inflammasome-driven IL-1 beta release. activity change, % at 57.5 µM. THP-1 LPS/ATP IL-1B secretion, AlphaLISA, 16 h; active compounds read low. 360,000 tested, 4.7% active; in the data active means activity change below about -50%; inconclusive means mostly about -30% to -49%; further: on the % scale 0 is the no-effect control and ±100 the full control effect
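Secreted IL-1B measured by AlphaLISA bead assay after 16 h compound exposure of THP-1 cells; compounds (final up to 57.5 uM) added 1 h before LPS (250 ng/mL) and ATP (1.25 mM) stimulation; lower signal means less secretion.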
MCF10A rerep – induces DNA re-replication in MCF 10a normal breast cells; MCF 10A DNA re-replication, Hoechst nuclear intensity, 48 h; Potency, µM (series often up to 46.1 µM), without a hit: top-dose activity, positive = re-replication, actives largely listed as activators; 350,000 tested, 2.9% active; further: potency means the concentration at half of the fitted maximal effect; % of control where 0% means no effect; nearly all actives have a fitted effect of over 50% in size
SW480 rereplic – induces DNA re-replication in SW480 colon adenocarcinoma cells | 340,000 tested, 1.8% active | Potency, µM (highest dose often 46.1 µM), inactives show at the top dose re-replication activation, hits mostly activators | SW480 DNA re-replication, Hoechst DNA content imaging, 48 h; further: potency means the concentration at half of the fitted maximal effect; % of control where 0% means no effect; nearly all actives have a fitted effect of over 55% in size
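250 cells/well; 23 nL cpd via pin tool; 48 hr, 37 C, 5% CO2; Hoechst 40 min; imager read of total nuclear intensity, ex 405/em 500-530 nm.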
DT40 TDP1 CPT – DT40-hTDP1 cell growth loss with CPT; 420,000 tested, 12% active; AID 686979; Potency, µM (top dose mostly 46.2 µM), inactives show at the highest dose activity change, negative = growth inhibition, actives largely listed as inhibitors; chicken DT40 Tdp1-/-;hTDP1 cells + 20 nM CPT, ATP luminescence, 48 h; further: potency means the concentration at half of the fitted maximal effect; on the % scale 0 is the no-effect control and ±100 the full control effect; nearly all actives have a fitted effect of over 55% in size
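Cell growth measured by CellTiter-Glo luminescence after a minimum 48 h, 37 C compound exposure with 20 nM CPT in Tdp1-knockout DT40 cells stably expressing hTDP1, seeded 400/well; qHTS titration format.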
BCR signal inh – blocks chronic active B-cell receptor signaling; ABC-DLBCL IkBa-CBG/CBR reporter, luminescence ratio, 4 h; Potency, µM (series often up to 46.1 µM), without a hit: at the top dose activity change, negative = inhibition, hits mostly inhibitors; 340,000 tested, 0.05% active; AID 493014; active means well fitted inhibition curve with a large enough effect in the signal ratio, with a control signal flat, not every such curve was filed as active; inconclusive means small, poorly fitted or top-dose-only effect, or effect the other way, or a change in a side signal; the % refers to the signal ratio;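 further: potency means the concentration at half of the fitted maximal effect; plate controls were basal doxycycline-induced cells for no effect and cells given 10 µM MG132 for full effect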
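Compounds up to 46 uM were incubated four hours with TMD8 cells whose green CBG68 luciferase is fused to IkappaBalpha; red CBR luminescence normalised the signal, and concentration-effect curves were fitted to fusion, red and ratio data.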
DT40 TDP1 no CPT – qHTS for Inhibitors of human tyrosyl-DNA phosphodiesterase 1 (TDP1): qHTS in cells in absence of CPT; 420,000 tested, 15% active; Potency, µM (series often up to 46.2 µM), for the others: at the highest dose activity change, negative = growth inhibition, hits mostly inhibitors; DT40 Tdp1-/- hTDP1 cells, no CPT, ATP luminescence, 48 h; further: potency means the concentration at half of the fitted maximal effect; on the % scale 0 is the no-effect control and ±100 the full control effect; nearly all actives have a fitted effect of over 55% in size
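No-CPT arm: Tdp1-/-;hTDP1 DT40 cells (400/well) plus compounds, incubated ≥48 hr at 37 °C. Readout CellTiter-Glo luminescence.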
* marks the source's active call; other numbers are inactive results; i = inactive; ? = inconclusive; . = no result shown; ! = not confirmed by another sample; [ ] = another dose, or the depositor's remark. Unless noted, the call rests on the fitted dose curve; in most records, active means well fitted curve in the direction sought with a large enough effect; inconclusive means small, poorly fitted or top-dose-only effect, or another doubt; inactive means no such curve, though single readings can be large; an effect the other way counts as inactive or inconclusive.

SMILES	IL1B secr inh	MCF10A rerep	SW480 rereplic	DT40 TDP1 CPT	BCR signal inh	DT40 TDP1 no CPT
COc1ccc(OCc2cc(C(=O)N[C@H]3CCCCNC3=O)no2)c(Cl)c1	15	6%	2%	-25%	?	-11%
OC[C@H]1O[C@@H](n2cnc3c(N[C@H]4C[C@H]5CC[C@@H]4C5)ncnc32)[C@H](O)[C@@H]1O	.	.	.	6%	.	0%
COc1ccccc1C1CC(c2ccccc2)=NN1C(=O)c1ccccc1 (stereo not given)	-10	9%	?	?	?	?
CC(C)N(C(=O)CSc1ncnc2sc(-c3ccccc3)cc12)C(C)C	7	21%	1%	?	?	15µM*
O=C1NC[C@H](Cc2ccccc2)N(C[C@@H]2CCCN2C[C@H](Cc2ccccc2)N2C[C@H](Cc3ccccc3)N(CCc3ccccc3)C(=O)C2=O)C1=O	-70*	.	.	?	.	?
Cc1ccc(C)c2c1cc(C)c1nnc(SCC(=O)Nc3nc4c(s3)CCCC4)n12	27	21µM*	2%	?	-2%	-54%
Cc1ccc(C(=O)COC(=O)CSc2cccc3cccnc23)c(C)c1	-88*	9%	?	?	.	-30%
CCn1ncc(CN2CCC(C(=O)Nc3cccc(-c4cccc(F)c4)c3)CC2)c1C	-8	3%	-17%	?	0%	6.5µM*
CO/N=C(/C)CCS(=O)(=O)c1ccccc1	15	-14%	-2%	-4%	1%	1%
Cc1ccc(NC(=O)c2ccc(CSc3ccccn3)cc2)cc1	?	0%	16%	?	?	23µM*
CC(C)c1ccc(NC(=O)Nc2nc(C(N)C3CCCCC3)cs2)cc1 (stereo not given)	-113*	.	.	?	.	?
COCC(=O)Nc1cc(C(=O)N2CCOc3ccccc3C2)cc2nc(-c3cccnc3)n(C)c12	.	.	.	-11%[9.04 µM]	.	-9%
COc1ccc(OC)c(C2Nc3c(Cl)ccc(C(=O)O)c3C3C=CCC32)c1 (stereo not given)	-57*	23%	?	?	?	?
CCN(C(=O)CSc1nc2ccccc2n1CC(=O)NCc1ccc(OC)cc1)c1ccccc1	.	.	.	?	.	23µM*
Cc1ccc(NS(=O)(=O)c2ccc(NC(=O)c3ccc(Br)o3)cc2)c(C)c1	-25	?	4%	?	6%	26µM*
C=CCOc1ccc(/C=C2\SC(=S)N(N3CCOCC3)C2=O)cc1	7	-3%	5.8µM*	-5%	-2%	-21%
COc1ccc2oc(=O)c(C(=O)Nc3cccc(C(C)=O)c3)cc2c1	-5	-2%	1%	-3%	-2%	-15%
CC(=O)c1ccc(-c2ccc([C@H]3[C@H]4C=CC[C@@H](C)[C@@H]4C(=O)N3Cc3ccccc3)c(F)c2)cc1	-4	?	-17%[9.22 µM]	13µM*	-5%	13µM*
COc1ccc(-c2cn(-c3ccc(C)cc3)c(S(=O)(=O)CC(=O)Nc3ccc(F)cc3)n2)cc1	.	.	.	16µM*	.	21µM*
CCO[C@@H]1OC(C(=O)NCc2nc3ccccc3[nH]2)=C[C@H](c2csc3ccccc23)[C@H]1CCCO	-56*	26%	19%	23µM*	?	23µM*
CCc1ccc(CNC(=O)c2ccc(OC3CCN(C(C)=O)CC3)c(OC)c2)nc1	6	-1%	-6%	-6%	-1%	0%
Cc1cc(S(=O)(=O)Nc2ccc(C(=O)NCCN3CCOCC3)cc2)ccc1F	-19	.	.	-29%	.	2%
CCC1CN(C(=O)N2CCC(C(=O)NCc3ccc(OC)cc3OC)CC2)c2cc(C)ccc2O1 (stereo not given)	.	.	.	?	.	18µM*
COc1ccc(NC(=O)CCCn2c(=O)c3cccn3c3ccccc32)c(OC)c1	.	.	.	13µM*	.	10µM*
C=CC[n+]1ccnc2ccccc21	.	.	.	5µM*	.	?
SMILES	IL1B secr inh	MCF10A rerep	SW480 rereplic	DT40 TDP1 CPT	BCR signal inh	DT40 TDP1 no CPT
C=CCn1c(O)c(N=O)c2ccccc21	?	11%	1%	1%	3%	17%
C[N+]1(C)CCN(CC(O)(c2ccccc2)C2CCCCC2)CC1 (stereo not given)	.	.	.	2%	.	-15%
COc1ccccc1OCC(=O)NCC1CCCN(Cc2cnn(C)c2C)C1 (stereo not given)	1	3%	-2%	3%	2%	3%
CC(=O)Nc1ccccc1N(CC(O)Cn1c2ccccc2c2ccccc21)S(=O)(=O)c1ccc(C)cc1 (stereo not given)	?	?	23µM*	?	0%	18µM*
C[C@H](O)[C@@H]1CN2CCc3c([nH]c4ccccc34)[C@@H]2C[C@@H]1N(C)Cc1cc(Cl)cc(Cl)c1	-16	.	.	?	.	23µM*
Cc1ccc(/C=C/C(=O)Nc2cccc(S(=O)(=O)N3CCOCC3)c2)o1	8	-3%	2%	23µM*	?	?
CC(Sc1ccc(S(=O)(=O)N2CCOCC2)cn1)c1ccccc1Cl (stereo not given)	-3	?	19%	?	-3%	29µM*
CCOc1ccc(-c2cc(C(=O)N/N=C(\C)c3cccnc3)c3ccccc3n2)cc1	9	?	?	?	10%	?
Cc1ccc(Nc2ncnc3c2cnn3C)cc1	2	-2%	2%	-29%	0%	?
CC(=O)Nc1ccc(S(=O)(=O)N(C)Cc2cnn(C)c2)cc1	i	-1%	-4%	-29%	0%	16µM*
CCOc1ccc(N(CC(=O)N2CCC(Cc3ccccc3)CC2)S(C)(=O)=O)cc1	0	-11%	?	?	-11%	?
CCN1CCN(C(=O)C2CCN(S(=O)(=O)N3CCC4(CC3)OCCO4)CC2)CC1	9	-2%	-5%	-2%	3%	19%
O=C1C=C(Nc2cccnc2)c2ccccc2C1=O	-70*	9.2µM*	6.5µM*	7.3µM*	.	7.3µM*
C=C1C=C(C(F)F)n2ncc(C(=O)NCc3ccc(Cl)cc3)c2N1	.	.	.	-6%	.	-28%
CC(=O)c1cccc(NC(=O)C2Cc3c(-c4ccc5c(c4)OCO5)ccnc3O2)c1 (stereo not given)	-18	.	.	13µM*	.	12µM*
C[C@H](CO)N1C[C@H](C)[C@@H](CN(C)S(=O)(=O)c2cn(C)cn2)Oc2ccc(NC(=O)C3CCCCC3)cc2C1=O	11	-2%	?	3%	0%	-7%
CCC(C)Sc1nc2c(c(=O)[nH]c(=O)n2C)n1Cc1ccc(Cl)cc1 (stereo not given)	?	?	13%	?	-19%	?
Cc1oc(-c2ccc(Cl)cc2)nc1CN1CCCC(C(=O)NC2CC2)C1 (stereo not given)	-18	12%	9%	16µM*	9%	10µM*
Cc1csc(NC(=O)c2ccco2)n1	26	0%	2%	0%	-1%	-17%
O=C1C(c2ccccc2)C(c2ccccc2)NC(c2ccccc2)C1c1ccccc1 (stereo not given)	17	?	0%	?	3%	23µM*
